From PubChem
Compounds with a hit are over-represented: about 4.5% of the library has one in this group of screens.
CSC inhib = cancer stem cell inhibition | cancer stem cell-like cells viability, luminescence | inhibition, % at 7.5 µM | 300,000 compounds, 1.1% hits; in the data active = inhibition above about 75%; tested in HMLE shEcad cells
697 NFkB inh = inhibitors of the PMA/ionomycin-induced NF-kB reporter in 697 B cells. inhibition, % at 4 µM. 697 B-cell NF-kB luciferase reporter, 16 h. 330,000 compounds, 0.33% hits; in the data active = inhibition above about 35%
Jurkat NFkB inh = lowers PMA/ionomycin-induced NF-kB signal in Jurkat cells. inhibition, % at 4 µM. 330,000 compounds, 0.53% hits. PMA/ionomycin-induced NF-kB luciferase reporter, luminescence; in the data active = inhibition above about 50%
Gli-Sufu antag = antagonists of Gli-Sufu signaling; AID 588413; inhibition, % at 5 µM; 340,000 compounds, 0.74% hits; Sufu-KO-LIGHT fibroblasts, Gli luciferase reporter luminescence;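 active = inhibition above about 55%, limit read from the data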;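 also: 0% = DMSO-treated cells and 100% = wells with medium but no cells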
Beta apoptosis = beta cell apoptosis inhibition; INS-1E cytokine-induced death, ATP luminescence, 48 h; percent of positive-control rescue, neutral wells zero; protection from apoptosis, % (no concentration beside the values); 300,000 compounds, 0.8% hits;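 active = Every replicate reaches about 75%, or at least half do and their mean reaches it too, limit read from the data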;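 also: 0% = cytokine-treated negative control wells and 100% = positive control rescue; higher means more ATP so stronger rescue from cytokine killing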
Mdm2 MdmX PPI = inhibitors of human Mdm2/MdmX interaction; SaOS-2 split-luciferase Mdm2/MdmX complementation, luminescence; 330,000 compounds, 3% hits; O15151+Q00987; AID 485346; inhibition, % at 8 µM;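 active = inhibition of at least 50% at 8 µM in the primary screen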
Gli antag conf = confirmation of Gli-SUFU pathway antagonists. shares compounds with Gli-Sufu antag. Sufu-KO-LIGHT cells, Gli luciferase reporter, luminescence. inhibition, % at 5 µM. 2,500 compounds, 40% hits. AID 602428;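 active = mean inhibition at 5 µM reaching about 45%, limit read from the data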;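 also: plate controls were DMSO-treated cells for no effect and wells lacking cells for full effect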
SufuKO cytotox = counter-screen for Gli-SUFU antagonists: cytotoxicity; 2,500 compounds, 32% hits; shares compounds with Gli-Sufu antag; cytotoxicity, % at 5 µM; Sufu-KO-LIGHT cells cytotoxicity, ATP luminescence; AID 651994;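 active = mean cytotoxicity at 5 µM above about 25%, limit read from the data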;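 also: cells exposed to compound overnight for roughly 16 to 18 hours; plate controls were DMSO wells with cells for no effect and medium without cells for full effect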
Wnt3a counter = inhibits Wnt3a reporter, counter-screen for Gli-SUFU antagonists | shares compounds with Gli-Sufu antag | Wnt-LIGHT cells, Wnt3a-driven luciferase reporter, luminescence | inhibition, % at 6.25 µM | 2,500 compounds, 20% hits;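 active = mean inhibition above about 25%, limit read from the data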
Starred values were filed as active, the others as inactive; . = no result given.

SMILES	CSC inhib	697 NFkB inh	Jurkat NFkB inh	Gli-Sufu antag	Beta apoptosis	Mdm2 MdmX PPI	Gli antag conf	SufuKO cytotox	Wnt3a counter
O=C1c2nc3cc(-c4ccco4)[nH]n3c(=O)c2CN1C1CCCCC1	17	-15	-14	-11	2	8	.	.	.
COc1c(O[C@@H]2O[C@H](CO)[C@@H](O)[C@H](O)[C@H]2O)cc2c(c1OC)-c1ccc(SC)c(=O)cc1C(NC(C)=O)CC2 (stereo not given in full)	.	20	4	3	.	-5	.	.	.
Brc1ccc(C2=Nn3c(Cn4nnc5ccccc54)nnc3SC2)cc1	-3	-5	0	55	-7	16	32	4	-36
Cc1ccc(OCCC(=O)OC(C)C(=O)Nc2c(C)n(C)n(-c3ccccc3)c2=O)cc1 (stereo not given)	-12	0	17	-9	-8	27	.	.	.
CC(=O)N1CCN(C(=O)c2c(-c3ccccc3)noc2C)CC1	.	10	2	59*	-8	12	25	8	-13
CCc1ccc(N/C(N)=N/c2nc(CSc3ccccn3)cc(=O)[nH]2)cc1	-10	-50	16	48	41	6	.	.	.
COc1ccc2cc3cc(C(=O)N4CCN(C5CCCCC5)CC4)oc3nc2c1	-1	19	0	53	-1	13	26	36*	-23
Cn1c(SCC(=O)N(Cc2ccccc2)C(C)(C)C)nc2ccccc21	-17	-49	-19	58*	2	0	15	4	-15
CCCN(CC(=O)Nc1ccccc1C)C(=O)c1ccc(N2CCCC(C)C2)c([N+](=O)[O-])c1 (stereo not given)	.	.	.	16	.	.	.	.	.
CCn1c(=O)n(CC)c2cc(N3CCCC3)c(NC(=O)c3ccc(C)c([N+](=O)[O-])c3)cc21	36	4	2	51	9	9	53*	35*	7
CC(C)Cc1nnc(NC(=O)CCS(=O)(=O)c2ccc(Cl)cc2)s1	-1	-7	0	7	-13	32	.	.	.
Cc1ccc2oc(-c3ccc(NC(=O)c4ccncc4)cc3O)nc2c1	1	-82	-34	-11	0	-55	.	.	.
c1ccc(C[n+]2cccc(-c3ccccc3)c2)cc1	6	-7	26	57*	-20	21	57*	15	10
COc1ccc(CCNC(=O)c2cc(S(=O)(=O)N3CCOCC3)ccc2F)cc1	-5	27	-9	45	-6	22	.	.	.
COc1ccccc1CCNC(=O)c1ccc(C)o1	.	-4	-23	57*	2	11	4	25	-1
O=C(Nc1ccccc1)C1=C[C@H](C2CCCCC2)C[C@H](OCCCCO)O1	-5	-39	-54	62*	-4	35	82*	4	-46
O=C(c1ccc(F)cc1)N1CCN(C2CCCCC2)CC1	1	-7	1	58*	-5	-3	24	16	-17
CCCCN1CCNC[C@H]1Cc1ccc(O)cc1	-4	26	-3	-1	6	5	.	.	.
CCOc1ccccc1N(C(=O)Nc1cccc(Cl)c1)C1=NC(C)CS1 (stereo not given)	0	5	-3	0	-7	26	.	.	.
O=C(Nc1nc(=O)c2ccccc2s1)c1ccc(Cl)cc1	4	-51	-27	-49	2	1	.	.	.
N#Cc1c(-c2ccncc2)cc(-c2ccc(F)cc2)nc1N	-11	-12	-14	28	7	16	.	.	.
CC1=CC2C(C(O)CC3(C)C2CC(C)C32OCOC23COCO3)C2(C)C/C(=C\O)C(=O)C=C12 (stereo not given)	.	.	.	42	.	.	.	.	.
Cc1ccc2nc(/C(C#N)=C\c3ccc(N4CCCCC4)c([N+](=O)[O-])c3)[nH]c2c1	69	3	-2	50	12	15	36	10	-79
O=C1CCCN1CN1CCCCC1	-10	-15	-3	99*	-5	9	13	22	-14
CCOc1ccc2nc(NC(=O)CSc3nnnn3C3CCCCC3)sc2c1	-10	11	7	71*	-7	25	6	11	-84
SMILES	CSC inhib	697 NFkB inh	Jurkat NFkB inh	Gli-Sufu antag	Beta apoptosis	Mdm2 MdmX PPI	Gli antag conf	SufuKO cytotox	Wnt3a counter
COc1cc(C(=O)OCC(=O)NC(=O)NC2CCCCC2)cc(Cl)c1OC	10	12	4	-4	.	-24	.	.	.
CC(=O)c1ccc(S(=O)(=O)N(C)CCCC(=O)NCc2ccc3c(c2)OCO3)cc1	.	4	-22	.	.	-35	.	.	.
COc1ccc(S(=O)(=O)NC2CC(C)(C)NC(C)(C)C2)cc1C(C)C	6	2	-1	51	-6	26	17	11	-18
CCC(C)[C@H](NC(=O)N1CC(=O)Nc2ccccc21)C(=O)Nc1nccs1 (stereo not given in full)	-8	-2	-1	60*	-1	0	13	26*	-9
Cc1ccc(NC(=O)Nn2cnnc2)c(C)c1	-5	12	15	55*	1	30	31	8	10
CCOC(=O)Cc1csc(NC(=O)Nc2cccc(OC)c2)n1	7	-22	-12	-6	-2	-10	.	.	.
Cc1cc(NC(=O)c2ccccc2)n(-c2nc3ccccc3[nH]2)n1	-7	4	1	-6	9	39	.	.	.
O=C(CNC(=O)Cc1ccccc1)NCC(=O)OCc1ccccc1	3	25	20	99*	2	-21	10	16	-11
COc1ccc(CN2C(=O)COc3ccccc32)cc1	4	-13	-3	6	-7	9	.	.	.
Cc1ccc(C(=O)OCC(=O)c2ccc(Br)cc2)cc1S(=O)(=O)N1CCOCC1	.	.	.	-2	.	.	.	.	.
N#CC(C(=O)Nc1cccc(Cl)c1)=C1Nc2ccccc2N1	.	15	-7	-3	20	24	.	.	.
CC(=O)Nc1ccc2c3c(cccc13)CC2	18	5	-4	-2	-1	16	.	.	.
Cc1ccc(NC(=O)c2ccccc2F)nc1	4	-82	-110	99*	.	-42	-55	14	7
N/C(=N\c1nc2ccccc2o1)NC(=O)c1ccc(Cl)cc1	1	-17	-26	-15	-6	23	.	.	.
CC(C)Cc1nnc(NC(=O)c2ccc(N3CCCC3=O)cc2)s1	-4	-17	-11	10	-4	-15	.	.	.
COc1ccc(-n2c(C)cc(C(=O)CN3C(=O)c4ccccc4C3=O)c2C)cc1	20	-11	-3	96*	-4	-12	-3	10	-41
